A short description of assay [1]: ATG_M_32_CIS: Attagene CIS-FACTORIAL HepG2 Assay for M32 Transcription Factor (Internal Marker) (AID 2282949).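 Further: background control marker of the multiplexed CIS panel rather than a real target.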 The settings on record: HepG2 Attagene cis-factorial M32 reporter, mRNA; actives raise or lower the signal. Summed up: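 HepG2 transfectants (cis-regulated reporter transcription units) dosed 24 h. Reporter mRNA by RT-PCR plus CE, analysed as gain or loss relative to DMSO.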

Assay [2] can be described thus: ATG_M_06_CIS: Attagene CIS-FACTORIAL HepG2 Assay for M06 Transcription Factor (Internal Marker) (AID 2282950). The conditions noted are these: HepG2 Attagene CIS-FACTORIAL M06 internal marker reporter; actives raise or lower the signal. Summed up:
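Steps: transfect HepG2 with multiplexed cis-element reporter constructs; dose chemical 24 h; extract RNA with DNase treatment; reverse-transcribe, PCR-amplify, 6-FAM label, HpaI digest; separate fragments by capillary electrophoresis. Activity fitted both directions versus DMSO.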

Assay [3] concerns the target Hypoxia-inducible factor 1-alpha (Homo sapiens) (UniProt Q16665). The assay can be described thus: ATG_HIF1a_CIS: Attagene CIS-FACTORIAL HepG2 Assay for human Hypoxia Inducible Factor 1 (HIF1A) (AID 2282951). The settings on record: HepG2 Attagene cis-factorial HIF1a reporter transcription; actives raise or lower the signal. Summed up: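 Activity is fitted in both directions relative to DMSO. Reporter transcripts are read by RT-PCR, fluorescent primer extension and capillary electrophoresis after 24 h chemical treatment. The cells are HepG2 carrying transiently transfected cis-element-driven reporter units responding to endogenous factors.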

Assay [4] addresses Hepatocyte nuclear factor 6 (Homo sapiens) (UniProt Q9UBC0). Put plainly: ATG_HNF6_CIS: Attagene CIS-FACTORIAL HepG2 Assay for human Hepatocyte Nuclear Factor 6 (HNF6) (AID 2282952). The conditions noted are these: HepG2 Attagene cis-factorial HNF6 reporter transcription; actives raise or lower the signal. Summed up:
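First, HepG2 cells were transfected with the multiplexed cis reporter library and dosed with chemical for 24 h. Next, RNA was reverse-transcribed, PCR-amplified and fluorescently labelled. Finally, HpaI-digested fragments were read by capillary electrophoresis.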

Assay [5] addresses Heat shock factor protein 1 (Homo sapiens) (UniProt Q00613). Put plainly: ATG_HSE_CIS: Attagene CIS-FACTORIAL HepG2 Assay for human Heat Shock Transcription Factor 1 (HSE) (AID 2282953). The conditions noted are these: HepG2 HSE cis-reporter, Attagene RNA transcription; actives raise or lower the signal. Summed up:
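Cells were transfected with cis-element-driven reporter constructs, dosed for 24 h, then total RNA was reverse-transcribed and reporter cDNA amplified, FAM-labelled and digested with HpaI. Fragments were resolved by capillary electrophoresis; gain or loss was fitted against DMSO.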

Assay [6] in a line: ATG_MRE_CIS: Attagene CIS-FACTORIAL HepG2 Assay for human Metal Responsive Element (MRE) (AID 2282954). The settings on record: HepG2 MRE cis-reporter transcription, Attagene multiplex; actives raise or lower the signal. Summed up:
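Measured here is mRNA induction from an MRE cis-element reporter in HepG2 after 24 h, quantified by fluorescence of labelled RT-PCR products on capillary electrophoresis; gain- and loss-of-signal fits use DMSO as baseline.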

Assay [7] is described as follows: ATG_PBREM_CIS: Attagene CIS-FACTORIAL HepG2 Assay for human Phenobarbital-responsive Enhancer Module (PBREM) (AID 2282955). The conditions noted are these: HepG2 PBREM cis-reporter, Attagene multiplexed transcription; actives raise or lower the signal. Summed up:
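Endogenous transcription factor activity was read from reporter transcripts in transiently transfected human HepG2 liver cells after 24 h dosing. RT-PCR products were fluorescently labelled, HpaI-cut and sized by capillary electrophoresis; activity fitted bidirectionally against DMSO baseline.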

Assay [8] has as its target Paired box protein Pax-6 (Homo sapiens) (UniProt P26367). The assay can be described thus: ATG_Pax6_CIS: Attagene CIS-FACTORIAL HepG2 Assay for human Paired Box 6 (PAX6) (AID 2282956). The conditions noted are these: HepG2 CIS-FACTORIAL PAX6 reporter transcription, RNA readout; actives raise or lower the signal. Summed up:
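DMSO-referenced bidirectional fits of reporter mRNA fluorescence; HepG2 with transient cis-promoter MRTUs, 24 h post-dose, RT-PCR plus capillary electrophoresis detection.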

The nature of assay [9]: ATG_PXRE_CIS: Attagene CIS-FACTORIAL HepG2 Assay for human Pregnane X Receptor Element (PXRE) (AID 2282957). The conditions noted are these: HepG2 Attagene CIS-FACTORIAL PXRE reporter, mRNA; actives raise or lower the signal. Summed up:
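After a 24 h chemical incubation, total RNA from transfected HepG2 cells was reverse-transcribed and reporter cDNA amplified, FAM-labeled, HpaI-digested and sized by capillary electrophoresis. DMSO served as baseline for bidirectional curve fitting.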

Assay [10] is described as follows: ATG_PPRE_CIS: Attagene CIS-FACTORIAL HepG2 Assay for human Peroxisome Proliferator-activated Response Element (PPRE) (AID 2282958). The settings on record: HepG2 PPRE cis-element reporter, Attagene transcription factor profiling; actives raise or lower the signal. Summed up:
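Endogenous PPRE-driven transcription is measured in HepG2 cells carrying transfected multi-reporter constructs. Reporter transcripts are quantified by RT-PCR, HpaI digestion and capillary electrophoresis 24 h after dosing. DMSO baseline, bidirectional fit.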

Assay [11] in a line: ATG_RORE_CIS: Attagene CIS-FACTORIAL HepG2 Assay for human RAR-related Orphan Receptor Element (RORE) (AID 2282959). The conditions noted are these: HepG2 Attagene cis-factorial RORE reporter, mRNA; actives raise or lower the signal. Summed up: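 RORE reporter transcripts reflecting endogenous factor activity were read after 24 h compound exposure of transfected HepG2 cells, using reverse transcription, PCR, fluorescent labelling and capillary electrophoresis sizing. Gain or loss fitted against DMSO.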

Assay [12] can be described thus: ATG_Sox_CIS: Attagene CIS-FACTORIAL HepG2 Assay for human SRY-box transcription factor (SOX) (AID 2282960). The settings on record: HepG2 Attagene cis-factorial SOX reporter, mRNA; actives raise or lower the signal. Summed up:
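Reporter transcripts, measured by RT-PCR and capillary electrophoresis of labelled fragments, report endogenous SOX transcription factor activity. Transiently transfected human HepG2 cells receive chemical for 24 h; changes in either direction are fitted relative to DMSO.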

Assay [13] deals with Transcription factor Sp1 (Homo sapiens) (UniProt P08047). The assay can be described thus: ATG_Sp1_CIS: Attagene CIS-FACTORIAL HepG2 Assay for human Specificity Protein 1 (Sp1) (AID 2282961). The settings on record: HepG2 Sp1 cis-reporter transcription, actives raise or lower the signal. Summed up:
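Read-out is reporter transcript level, measured by RT-PCR and fluorescent capillary electrophoresis after 24 h chemical treatment. System: transiently transfected HepG2 cells reporting endogenous transcription factor activity; gain or loss fitted against DMSO baseline.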

The nature of assay [14]: ATG_SREBP_CIS: Attagene CIS-FACTORIAL HepG2 Assay for human Sterol Regulatory Element Binding (SREBP) (AID 2282962). The conditions noted are these: HepG2 Attagene cis-factorial SREBP reporter, mRNA; actives raise or lower the signal. Summed up: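 In this cis-format assay, HepG2 liver cells express reporters controlled by promoter elements responsive to native transcription factors. Exposure lasts 24 h; reporter mRNA fluorescence from capillary electrophoresis gives the signal, fitted bidirectionally against DMSO.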

The target of assay [15] is Signal transducer and activator of transcription 3 (Homo sapiens) (UniProt P40763). The assay can be described thus: ATG_STAT3_CIS: Attagene CIS-FACTORIAL HepG2 Assay for human Signal Transducer and Activator of Transcription 3 (STAT3) (AID 2282963). The settings on record: HepG2, Attagene cis-factorial STAT3 reporter transcription; actives raise or lower the signal. Summed up: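 Fluorescence intensity of 6-FAM-labelled reporter fragments, separated by capillary electrophoresis after RT-PCR, gave the signal. Cells were HepG2 transfected with cis-element reporter units and treated 24 h; fitting was bidirectional relative to DMSO.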

A short description of assay [16]: ATG_TA_CIS: Attagene CIS-FACTORIAL HepG2 Assay for human TA Basal Promoter (AID 2282964). The settings on record: HepG2 Attagene CIS-factorial TA basal promoter reporter; actives raise or lower the signal. Summed up: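 Steps: transfect HepG2 with MRTUs; dose 24 h; isolate RNA, DNase-treat, reverse-transcribe; PCR and FAM-label reporter cDNA; digest with HpaI 2h at 37 C; run capillary electrophoresis. Activity fitted both directions against DMSO.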

The nature of assay [17]: ATG_TCF_b_cat_CIS: Attagene CIS-FACTORIAL HepG2 Assay for human T-Cell-Factor with beta-catenin (TCF/b-cat) (AID 2282965). The settings on record: HepG2 TCF/beta-catenin cis-reporter transcription, actives raise or lower the signal. Summed up: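 Cells of the HepG2 line carry transiently transfected reporter units whose promoters respond to endogenous factors. Twenty-four hours post-dosing, reporter mRNA induction is measured by fluorescent RT-PCR and capillary electrophoresis, with DMSO as baseline.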

Assay [18] is described as follows: ATG_TAL_CIS: Attagene CIS-FACTORIAL HepG2 Assay for human TAL Basal Promoter (AID 2282966).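 Further: background control endpoint measuring basal TAL promoter reporter mRNA not a specific factor.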 The settings on record: HepG2 Attagene cis-factorial TAL promoter reporter; actives raise or lower the signal. Summed up: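 Basal-promoter background-control endpoint from a multiplexed HepG2 reporter panel. Cells were exposed 24 h, then reporter mRNA was read by RT-PCR/CE fluorescence and fitted in both directions relative to DMSO.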

Assay [19] in a line: ATG_TGFb_CIS: Attagene CIS-FACTORIAL HepG2 Assay for human Transforming Growth Factor (TGF) (AID 2282967). The conditions noted are these: HepG2 Attagene CIS TGFb reporter, mRNA transcription; actives raise or lower the signal. Summed up:
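Cells were dosed for 24 hours, after which total RNA was reverse-transcribed and reporter sequences amplified, labeled and sized by capillary electrophoresis. Activity was fitted in both directions against DMSO.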

Assay [20] in a line: ATG_VDRE_CIS: Attagene CIS-FACTORIAL HepG2 Assay for human Vitamin D Receptor Element (VDRE) (AID 2282968). The conditions noted are these: HepG2 VDRE cis-reporter transcription, actives raise or lower the signal. Summed up:
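Compounds were applied for 24 h to HepG2 cells transfected with promoter-regulated reporter units. Total RNA was reverse-transcribed, and reporter amplicons were fluorescently labelled and sized by capillary electrophoresis.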

Several values for one entry are separate records, joined by “and”; a condition that tells them apart may be missing. Equal values may be shown once. The source holds several records for some structures; these can differ, active in one and inactive in another. Activity calls are given as the source filed them. How the source made its calls: active means hit-call score of the fitted dose curve at least 0.9, where 1 is the maximum; inactive means score below 0.9.

Chain of Hypoxia-inducible factor 1-alpha (Homo sapiens) (Q16665 whole entry, looked up): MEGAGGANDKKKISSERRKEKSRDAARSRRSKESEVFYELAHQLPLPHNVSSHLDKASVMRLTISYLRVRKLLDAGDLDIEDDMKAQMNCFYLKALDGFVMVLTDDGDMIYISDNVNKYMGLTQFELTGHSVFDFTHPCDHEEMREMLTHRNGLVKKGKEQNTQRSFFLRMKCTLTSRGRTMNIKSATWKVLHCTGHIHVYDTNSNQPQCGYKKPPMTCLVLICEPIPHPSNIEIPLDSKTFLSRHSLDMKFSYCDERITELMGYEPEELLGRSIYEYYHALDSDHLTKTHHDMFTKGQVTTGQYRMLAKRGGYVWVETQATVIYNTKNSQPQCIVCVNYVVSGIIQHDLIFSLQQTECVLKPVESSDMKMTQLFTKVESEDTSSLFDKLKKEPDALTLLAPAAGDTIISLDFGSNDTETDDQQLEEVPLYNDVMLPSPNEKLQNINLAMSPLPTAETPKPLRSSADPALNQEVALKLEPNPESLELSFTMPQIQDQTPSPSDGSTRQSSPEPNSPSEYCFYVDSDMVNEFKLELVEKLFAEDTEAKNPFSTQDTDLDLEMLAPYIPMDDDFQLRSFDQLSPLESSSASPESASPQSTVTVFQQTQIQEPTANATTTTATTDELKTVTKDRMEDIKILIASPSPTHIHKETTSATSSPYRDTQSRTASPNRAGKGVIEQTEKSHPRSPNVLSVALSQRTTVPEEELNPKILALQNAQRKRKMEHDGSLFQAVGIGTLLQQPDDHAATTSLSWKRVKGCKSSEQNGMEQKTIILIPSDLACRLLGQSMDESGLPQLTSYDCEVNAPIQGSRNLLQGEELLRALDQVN
Chain of Heat shock factor protein 1 (Homo sapiens) (Q00613 whole entry, looked up, the tested form may be a part): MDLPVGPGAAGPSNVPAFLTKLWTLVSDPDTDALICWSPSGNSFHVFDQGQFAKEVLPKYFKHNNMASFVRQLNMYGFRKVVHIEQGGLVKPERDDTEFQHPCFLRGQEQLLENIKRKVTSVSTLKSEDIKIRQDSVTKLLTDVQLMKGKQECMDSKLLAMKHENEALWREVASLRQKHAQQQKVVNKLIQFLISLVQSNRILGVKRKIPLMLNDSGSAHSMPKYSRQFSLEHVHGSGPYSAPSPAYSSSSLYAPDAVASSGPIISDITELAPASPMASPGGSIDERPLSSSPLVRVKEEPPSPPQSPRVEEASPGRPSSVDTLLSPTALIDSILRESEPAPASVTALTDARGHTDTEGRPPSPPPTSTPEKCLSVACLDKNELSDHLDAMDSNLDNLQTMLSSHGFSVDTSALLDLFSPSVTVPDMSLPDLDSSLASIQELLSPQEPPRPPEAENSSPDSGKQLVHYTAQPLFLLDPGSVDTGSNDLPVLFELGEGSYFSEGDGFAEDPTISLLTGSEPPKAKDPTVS
Chain of Paired box protein Pax-6 (Homo sapiens) (P26367 whole entry, looked up): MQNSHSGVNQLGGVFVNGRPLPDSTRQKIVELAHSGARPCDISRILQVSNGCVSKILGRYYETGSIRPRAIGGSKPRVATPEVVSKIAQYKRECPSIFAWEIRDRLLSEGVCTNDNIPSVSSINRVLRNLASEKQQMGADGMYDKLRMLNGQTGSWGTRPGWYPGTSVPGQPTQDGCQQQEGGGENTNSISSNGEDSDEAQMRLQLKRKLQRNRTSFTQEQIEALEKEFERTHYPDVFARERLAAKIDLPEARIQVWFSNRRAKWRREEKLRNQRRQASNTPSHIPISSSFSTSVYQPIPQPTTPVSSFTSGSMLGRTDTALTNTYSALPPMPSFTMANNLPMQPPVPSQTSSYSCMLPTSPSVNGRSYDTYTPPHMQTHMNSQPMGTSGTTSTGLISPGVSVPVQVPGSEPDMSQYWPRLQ
Chain of Hepatocyte nuclear factor 6 (Homo sapiens) (Q9UBC0 whole entry, looked up, the tested form may be a part): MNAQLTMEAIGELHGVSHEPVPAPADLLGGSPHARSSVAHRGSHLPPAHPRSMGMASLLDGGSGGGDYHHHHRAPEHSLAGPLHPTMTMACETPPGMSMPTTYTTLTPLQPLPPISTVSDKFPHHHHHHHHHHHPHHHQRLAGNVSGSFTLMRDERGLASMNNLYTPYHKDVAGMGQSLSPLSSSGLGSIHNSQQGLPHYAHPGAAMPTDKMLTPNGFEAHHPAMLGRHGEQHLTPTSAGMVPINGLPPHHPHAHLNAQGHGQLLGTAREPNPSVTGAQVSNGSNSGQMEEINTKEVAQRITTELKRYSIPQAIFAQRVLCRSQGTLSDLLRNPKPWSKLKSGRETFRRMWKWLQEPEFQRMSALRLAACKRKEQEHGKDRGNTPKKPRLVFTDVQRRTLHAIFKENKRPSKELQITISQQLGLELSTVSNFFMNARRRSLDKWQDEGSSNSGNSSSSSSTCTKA
Chain of Transcription factor Sp1 (Homo sapiens) (P08047 whole entry, looked up): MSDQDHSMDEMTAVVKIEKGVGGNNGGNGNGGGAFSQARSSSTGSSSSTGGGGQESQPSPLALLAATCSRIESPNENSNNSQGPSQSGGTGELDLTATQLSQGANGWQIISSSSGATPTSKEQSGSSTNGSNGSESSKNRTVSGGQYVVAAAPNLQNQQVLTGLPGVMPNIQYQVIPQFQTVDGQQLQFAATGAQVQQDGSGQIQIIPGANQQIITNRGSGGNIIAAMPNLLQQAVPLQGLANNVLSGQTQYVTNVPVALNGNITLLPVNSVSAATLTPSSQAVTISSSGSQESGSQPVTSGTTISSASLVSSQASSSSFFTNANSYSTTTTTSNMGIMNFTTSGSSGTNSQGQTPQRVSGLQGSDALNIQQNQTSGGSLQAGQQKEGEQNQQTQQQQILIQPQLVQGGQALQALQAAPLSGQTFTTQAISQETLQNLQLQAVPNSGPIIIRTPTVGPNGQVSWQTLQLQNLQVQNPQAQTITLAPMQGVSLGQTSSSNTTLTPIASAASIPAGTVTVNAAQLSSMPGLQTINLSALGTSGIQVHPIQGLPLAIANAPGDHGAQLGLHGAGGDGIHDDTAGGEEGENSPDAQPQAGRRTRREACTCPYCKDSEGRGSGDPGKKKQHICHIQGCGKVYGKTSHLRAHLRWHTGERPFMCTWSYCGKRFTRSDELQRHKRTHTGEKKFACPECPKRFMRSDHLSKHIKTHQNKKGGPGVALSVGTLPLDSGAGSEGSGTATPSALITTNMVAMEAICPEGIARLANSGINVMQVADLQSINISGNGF
Chain of Signal transducer and activator of transcription 3 (Homo sapiens) (P40763 whole entry, looked up, the tested form may be a part): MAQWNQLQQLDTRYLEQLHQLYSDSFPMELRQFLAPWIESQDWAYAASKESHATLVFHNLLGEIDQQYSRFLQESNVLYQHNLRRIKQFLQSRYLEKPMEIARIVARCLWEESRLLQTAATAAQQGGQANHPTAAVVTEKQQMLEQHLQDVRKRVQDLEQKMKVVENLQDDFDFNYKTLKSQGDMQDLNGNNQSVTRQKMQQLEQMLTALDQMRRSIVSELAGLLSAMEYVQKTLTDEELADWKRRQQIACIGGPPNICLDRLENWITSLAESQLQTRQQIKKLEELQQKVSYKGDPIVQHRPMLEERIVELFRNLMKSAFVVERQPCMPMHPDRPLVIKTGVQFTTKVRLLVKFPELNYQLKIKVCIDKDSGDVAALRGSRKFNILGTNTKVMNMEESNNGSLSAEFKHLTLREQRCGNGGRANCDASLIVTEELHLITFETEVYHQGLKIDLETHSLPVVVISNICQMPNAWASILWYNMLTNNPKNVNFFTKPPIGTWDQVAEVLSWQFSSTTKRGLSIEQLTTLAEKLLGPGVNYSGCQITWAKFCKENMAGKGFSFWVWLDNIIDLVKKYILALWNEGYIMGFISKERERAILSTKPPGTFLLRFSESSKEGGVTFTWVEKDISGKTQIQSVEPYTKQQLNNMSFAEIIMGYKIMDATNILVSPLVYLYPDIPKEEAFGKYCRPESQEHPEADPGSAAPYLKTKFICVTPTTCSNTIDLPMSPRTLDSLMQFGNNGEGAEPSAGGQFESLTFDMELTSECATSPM

Turning to `OCC1CCC(CO)CC1` (configuration not stated), the result in [1], in [2], in assay [3], in [4], in [5] and in assay [6] was inactive. The outcome in [7], in assay [8], in assay [9], in [10], in assay [11] and in assay [12] was inactive. Besides, the call in assay [13], in assay [14], in assay [15], in assay [16], in assay [17] and in assay [18] was inactive. Further, the call in assay [19] and in [20] was inactive.

With `CCOC(OCC)C(=O)c1ccccc1`, the compound was called inactive in assay [1], in assay [2], in assay [3], in assay [4], in assay [5] and in assay [6]. Moreover, the outcome in assay [7], in assay [8], in assay [10], in assay [11], in assay [12] and in assay [13] was inactive. The call in [14], in [15], in [16], in assay [17], in assay [18] and in [19] was inactive. Besides, the compound was called inactive in assay [20]. Also, the AC50 in assay [9] was 36.8 µM (active).

In the case of `O=C(O)C(F)(F)OC(F)(F)C(F)(F)OC(F)(F)C(F)(F)OC(F)(F)C(F)(F)C(F)(F)C(F)(F)F`, the outcome in assay [1], in [2], in assay [3], in assay [4], in assay [5] and in assay [7] was inactive. Further, the result in [12], in assay [13], in assay [15], in [16], in assay [18] and in [19] was inactive. Further, the AC50 in assay [3] was 28.2 µM (active); in [4] it was 70.1 µM (active); in assay [5] it was 23.7 µM (active); in assay [6], 31.4 µM (active) and 28.9 µM (active); in assay [8] it was 25.9 µM (active) and 29.1 µM (active); in [10], 13.1 µM (active) and 22.1 µM (active). Further, the AC50 in assay [11] is 45.4 µM (active) and 21.6 µM (active); in assay [12], 37.3 µM (active); in assay [13], 31.8 µM (active); in assay [17] it was 25.9 µM (active) and 24.4 µM (active); in [20], 13.1 µM (active) and 30 µM (active).

On to `CC(C)(C)c1ccc(O)c(O)c1`, for which the result in assay [1], in [2], in [3], in [4], in assay [7] and in assay [8] was inactive. Further, the call in assay [10], in assay [11], in [12], in assay [13], in assay [14] and in assay [15] was inactive. Also, the call in assay [16], in assay [17], in [18] and in [19] was inactive. Also, the AC50 in assay [3] is 26.1 µM (active) and 25.9 µM (active) and 25.5 µM (active); in assay [5] it was 133 µM (active) [middle of 5 runs]; in assay [8], 99.1 µM (active) and 57.3 µM (active); in [9], 2.45 µM (active) [middle of 5 runs]; in assay [11], 45.8 µM (active) and 27.9 µM (active) and 54.2 µM (active); in assay [14], 57.1 µM (active). In addition, the AC50 in assay [19] is 100 µM (active) and 46.6 µM (active) and 42.3 µM (active); in assay [20], 4.28 µM (active) [middle of 5 runs].

`Cc1ccc(C(=O)c2ccccc2)cc1`: the result in assay [1], in assay [2], in [3], in [4], in assay [5] and in [6] was inactive. Also, the result in assay [7], in assay [8], in assay [10], in assay [11], in assay [12] and in [13] was inactive. Moreover, the call in assay [14], in assay [15], in assay [16], in assay [17], in [18] and in [19] was inactive. Further, the compound was called inactive in assay [20]. The AC50 in assay [9] was 30.4 µM (active).

The record behind these values is PubChem BioAssay (EPA / NIEHS).
